In PubChem BioAssay:
Where “and” joins values, the source holds several entries; their conditions need not be identical. Equal entries are not always repeated.

Each molecule was assayed against Pro-neuregulin-1, membrane-bound isoform (Homo sapiens) (UniProt Q02297) (assay: NRG1 binders on small-molecule microarrays, primary screen, psychiatric disease protein project, biochemical, small-molecule microarray, fluorescence 635/667 (AID 1075;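 further: score combines 667 nm spot fluorescence with signal to noise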)). Conditions: NRG1 binding, 635 nm fluorescence, higher = more signal.
Sequence of Pro-neuregulin-1, membrane-bound isoform (Homo sapiens) (Q02297 whole entry, looked up, canonical isoform): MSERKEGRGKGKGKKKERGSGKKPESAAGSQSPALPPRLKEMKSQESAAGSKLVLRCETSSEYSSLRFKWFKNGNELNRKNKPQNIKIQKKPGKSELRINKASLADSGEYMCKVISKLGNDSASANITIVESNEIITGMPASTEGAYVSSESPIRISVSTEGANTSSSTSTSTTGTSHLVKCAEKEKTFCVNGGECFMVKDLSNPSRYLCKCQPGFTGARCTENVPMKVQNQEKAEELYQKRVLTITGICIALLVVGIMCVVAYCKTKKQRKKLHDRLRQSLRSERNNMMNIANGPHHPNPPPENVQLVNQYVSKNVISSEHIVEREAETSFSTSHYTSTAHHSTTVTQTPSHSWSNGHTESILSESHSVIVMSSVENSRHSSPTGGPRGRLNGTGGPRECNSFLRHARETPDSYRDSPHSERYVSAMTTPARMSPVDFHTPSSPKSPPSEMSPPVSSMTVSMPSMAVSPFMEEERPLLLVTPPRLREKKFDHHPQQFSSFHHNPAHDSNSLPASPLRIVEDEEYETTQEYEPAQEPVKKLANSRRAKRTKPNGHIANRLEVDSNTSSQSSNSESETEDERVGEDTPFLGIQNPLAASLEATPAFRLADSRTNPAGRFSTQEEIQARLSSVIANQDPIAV

SMILES	composite z-score
CCOC(=O)[C@@H]1CC=C2CC1C(=O)N1CCC[C@@H]1[C@H]2O[Si](C)(C)C(C)(C)C (some centres not stated)	-0.653 and -0.709
CCOC(=O)[C@@H]1CC2O[C@]23C[C@@H]1C(=O)N1CCC[C@@H]1[C@H]3O[Si](C)(C)C(C)(C)C (some centres not stated)	-0.737 and -0.343
Cc1ccc(S(=O)(=O)OC[C@@H]2CN3[C@@H](CC[C@@H](C)[C@@H]3c3ccc(Br)cc3)C(=O)O2)cc1	0.311 and 0.0379
COC(=O)C1=C(C)N(Cc2ccccc2)[C@]23O[C@](C(=O)OC)(C(=O)N2[C@@H]1c1ccccc1)[C@H]1C(=O)N(c2ccccc2)C(=O)[C@H]13	0.288 and 0.212
CCOC(=O)c1ccc(NC(=O)O[C@H]2[C@H](OC(=O)Nc3ccccc3)[C@H](OC(=O)Nc3ccccc3)[C@@H](OC)O[C@@H]2CO)cc1	1.68 and 1.8
C[N+](C)(C)CCCCCCNC(=O)[C@H]1C[C@H]2C(=O)N[C@@H](CCCC[N+](C)(C)C)C(=O)N2[C@H]1c1ccc(O)cc1	-0.0293 and -0.0659
Cc1ccc(S(=O)(=O)N[C@@H]2COC(=O)CC=C[C@@H](C)[C@@H]3C=C[C@H](O)[C@@H](COC(=O)CC=C[C@H]2C)O3)cc1	-0.22 and -0.195
CCCNC(=O)OC[C@H]1O[C@H](CCON=C(C)CCC(=O)OC[C@H]2O[C@H](C#Cc3ccccc3)C=C[C@@H]2Oc2ccc(C)cc2)C=C[C@@H]1Oc1ccc(OC)cc1	-0.21
C=CCN(CCCC)C(=O)C1N(C(C)(C)CO)C(=O)C2C(C(=O)O)C3C=CC21O3 (configuration not stated)	1.06 and -1.21
C=C[C@@H](C)[C@H](O)c1ccc(O)c2ccccc12	-0.0351 and -0.653
C=CCN(Cc1ccccc1)C(=O)C1N(C(C)(C)CO)C(=O)C2C(C(=O)O)C3C=CC21O3 (configuration not stated)	-1 and -0.987
C=CC[C@H](O)c1ccc(OCCO)cc1	0.524 and -0.434
C=CCN(C(=O)C(c1cccs1)N(C(=O)/C=C\C(=O)O)c1ccc(CCO)cc1)c1ccc(OC)cc1 (configuration not stated)	0.017 and -1.66
C=CC[C@@H](O)c1ccc(OCCO)cc1	-0.773 and -0.567
C=CCN(C(=O)C1N(CCCCCCO)C(=O)C2C(C(=O)O)C3C=CC21O3)c1ccc(OC)cc1 (configuration not stated)	1.12 and -1.47
COC(=O)C1=C(C)N(Cc2ccccc2)C2=C(C(=O)c3ccccc3)[C@H](c3ccccc3)[C@@](O)(C(=O)OC)C(=O)N2[C@@H]1c1ccccc1	0.296 and -0.085
Cc1ccc(S(=O)(=O)N[C@H]2COC(=O)[C@@H](C)COC(=O)[C@H](C)NC(=O)CC=C[C@H]2C)cc1	-0.476
